# Source: PubChem
# A selection: hits, their analogues and other compounds. The true share with any hit is near 2.3%.
# Pf Dd2 growth: inhibitors of Plasmodium falciparum Dd2 growth | 94,000 compounds, 2.3% hits | activity change, % at 10 µM | AID 1159554 | P. falciparum Dd2 growth, SYBR Green, 72 h; hits give low values; in the data active = activity change below about -80%
# C diff HTS: inhibitors of Clostridium difficile growth; AID 1259249; 86,000 compounds, 0.25% hits; Clostridium difficile clinical isolate growth, OD600, 24 h; hits give low values; growth activity, negative = inhibition, % at 16 µg/mL (by protocol);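 active = mean growth activity at or below -80% and every replicate also at or below -80%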;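 note: 0% = DMSO wells and -100% = levofloxacin 16 µg/mL wells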
# * hit, by the source's call; / = not tested or not shown; ! = not confirmed by another sample.
SMILES,Pf Dd2 growth,C diff HTS
C[C@H](CO)N1C[C@H](C)[C@H](CN(C)Cc2ccc3c(c2)OCO3)OCCCC[C@H](C)Oc2ccc(NC(=O)Nc3cccc4ccccc34)cc2C1=O,2,/
CCNC(=O)C[C@@H]1CC[C@@H]2[C@H](COC[C@@H](O)CN2C(=O)Nc2ccc(C(F)(F)F)cc2)O1,16,-94*!
COc1ccc(C#Cc2ccc3c(c2)[C@@H]2[C@@H](CCN2C(=O)CN2CCOCC2)[C@H](CO)N3C)cc1,-71,3
C[C@H]1CN([C@@H](C)CO)C(=O)c2cccc(NC(=O)c3nc4ccccc4s3)c2O[C@@H]1CN(C)CC1CCCCC1,-23,0
C[C@@H]1CCCCO[C@@H](CN(C)C(=O)C2CCCCC2)[C@H](C)CN([C@@H](C)CO)C(=O)c2cc(NC(=O)c3ccccc3)ccc2O1,-20,-2
C[C@H]1CCCCO[C@H](CN(C)Cc2ccc(C(F)(F)F)cc2)[C@@H](C)CN([C@@H](C)CO)C(=O)c2cc(NS(C)(=O)=O)ccc2O1,-42,-2
C[C@@H]1CCCCO[C@@H](CN(C)C(=O)Nc2ccc(C(F)(F)F)cc2)[C@H](C)CN([C@@H](C)CO)C(=O)c2cc(NC(=O)Nc3ccccc3)ccc2O1,-28,-7
CO[C@@H]1CN(C)C(=O)c2ccc(NC(=O)c3ccc4c(c3)OCO4)cc2OC[C@@H](C)N(Cc2ccc3c(c2)OCO3)C[C@H]1C,-85*,5
CCC(=O)N[C@H]1CC[C@H](CCn2cc(-c3cccc(OC)c3)nn2)O[C@@H]1CO,-13,3
Cc1ccc(S(=O)(=O)N[C@@H]2CC[C@@H](CC(=O)N3CCc4ccccc4C3)O[C@H]2CO)cc1,-16,/
C[C@H]1CN([C@@H](C)CO)C(=O)Cc2cc(NC(=O)NC3CCCCC3)ccc2O[C@H]1CN(C)C(=O)Nc1cccc2ccccc12,-9,-17
O=C(C[C@H]1CC[C@@H]2[C@H](COC[C@H](O)CN2Cc2cocn2)O1)N[C@@H]1CCN(Cc2ccccc2)C1,34,5
C[C@H]1CN([C@@H](C)CO)C(=O)c2cc(-c3ccccc3)cnc2O[C@H]1CN(C)C(=O)Cc1cccnc1,12,/
COc1ccc2c3c(n(C)c2c1)[C@H](CO)N(C(=O)c1ccccc1)CC31CCN(C(=O)c2ccccc2)CC1,-88*,-8
COc1ccc(S(=O)(=O)N(C)C[C@H]2OCCCC[C@H](C)Oc3ccc(NC(=O)Cc4ccccc4)cc3C(=O)N([C@H](C)CO)C[C@H]2C)cc1,-84*,7
COc1ccc2c3c([nH]c2c1)[C@@H](CO)N(C(=O)Cc1ccccc1)CC31CCN(C(=O)Cc2ccccc2)CC1,-87*,25
O=C(NCC[C@@H]1CC[C@@H](NC(=O)C2CC2)[C@@H](CO)O1)c1cc(Cl)cc(Cl)c1,/,-3
COc1ccc(S(=O)(=O)N(C)C[C@H]2OCCCC[C@H](C)Oc3ccc(NS(=O)(=O)c4ccc(Cl)cc4)cc3C(=O)N([C@@H](C)CO)C[C@H]2C)cc1,-88*,1
O=C(N[C@@H]1CC[C@H](CCNC(=O)c2ccccc2F)O[C@@H]1CO)c1cnccn1,-4,/
CCCN(C)C[C@H]1Oc2cc(C#Cc3ccccc3OC)ccc2S(=O)(=O)N([C@@H](C)CO)C[C@H]1C,-63,5
COc1ccc2c3c([nH]c2c1)[C@@H](CO)N(C(=O)Nc1ccc(F)cc1)CC31CN(C(=O)Cc2ccccc2)C1,-10,2
CCC(=O)N1CCC2(CC1)CN(C(=O)Nc1ccc(F)cc1)[C@H](CO)c1c2c2ccc(OC)cc2n1C,-35,5
COc1ccc(S(=O)(=O)N(C)C[C@@H]2Oc3ccc(NS(=O)(=O)c4ccc(C)cc4)cc3CC(=O)N([C@H](C)CO)C[C@@H]2C)cc1,-69,10
COc1ccc(NC(=O)Nc2cccc3c2O[C@H](CN(C)Cc2ccc(C(=O)Nc4ccccc4N)cc2)[C@H](C)CN([C@H](C)CO)C3=O)cc1,-93*,7
C[C@H](CO)N1C[C@H](C)[C@H](CN(C)Cc2ccc(-c3ccccc3)cc2)Oc2c(NC(=O)c3ccc(-c4nccs4)cc3)cccc2C1=O,-52,26
SMILES,Pf Dd2 growth,C diff HTS
COc1ccc2c3c(n(C)c2c1)[C@@H](CO)N(Cc1ccccc1OC)CC31CCN(CC2CCOCC2)CC1,-66,9
O=S(=O)(c1ccc(F)cc1)N1C[C@@H]2N[C@H](C1)C2c1ccc(-c2ccc(F)cc2)cc1 (stereo partly specified),-88*!,9
CN(C)C(=O)c1ccc(-c2ccc(C3[C@@H]4CN(S(=O)(=O)c5ccc(F)cc5)C[C@H]3N4)cc2)cc1 (stereo partly specified),-21,-12
C[C@@H]1CCCCO[C@H](CN(C)C(=O)Cc2ccccc2)[C@@H](C)CN([C@@H](C)CO)C(=O)c2cc(NC(=O)Nc3ccc4c(c3)OCO4)ccc2O1,-84*,4
Cc1ccc(S(=O)(=O)N(C)C[C@@H]2OCCCC[C@H](C)Oc3ccc(NC(=O)c4ccccc4)cc3C(=O)N([C@H](C)CO)C[C@H]2C)cc1,-81*,/
C[C@H]1CN([C@@H](C)CO)C(=O)Cc2cc(NS(=O)(=O)c3ccc(Cl)cc3)ccc2O[C@H]1CN(C)S(=O)(=O)c1ccc(Cl)cc1,-74,18
CCCN(C)C[C@H]1Oc2cc(C#Cc3ccccc3OC)ccc2S(=O)(=O)N([C@H](C)CO)C[C@H]1C,-81*,3
C[C@H](CO)N1C[C@H](C)[C@@H](CN(C)C(=O)Nc2ccc(F)cc2)Oc2c(NC(=O)CCCCCC(=O)Nc3ccccc3N)cccc2C1=O,-63,-6
COc1ccc(NC(=O)Nc2ccc3c(c2)C(=O)N([C@@H](C)CO)C[C@H](C)[C@H](CN(C)S(=O)(=O)c2ccc(F)cc2)OCCCC[C@@H](C)O3)cc1,-85*,5
C[C@@H]1CN([C@@H](C)CO)C(=O)c2cc(NC(=O)Nc3ccc(C(F)(F)F)cc3)ccc2O[C@@H](C)CCCCO[C@H]1CN(C)C(=O)C1CCCCC1,-68,1
Cc1cccc(-c2ccc(C3[C@@H]4CN(Cc5ccccc5)C[C@H]3N4)cc2)c1 (stereo partly specified),-11,-36
O=C(Nc1ccccc1)N1CCCCN2[C@H](C1)[C@H](c1ccc(C#Cc3ccccc3)cc1)[C@@H]2CO,-4,-3
Cc1cccc(S(=O)(=O)N(C)C[C@H]2OCc3ccccc3-c3c(n(C)c4ccccc34)C(=O)N([C@H](C)CO)C[C@H]2C)c1,-84*,/
O=C(C[C@@H]1C=C[C@H](NC(=O)Nc2cccc(F)c2)[C@H](CO)O1)NCC1CCCCC1,8,/
C[C@H](CO)N1C[C@H](C)[C@H](CN(C)CC2CCCCC2)Oc2ccc(NC(=O)Nc3ccc(C(F)(F)F)cc3)cc2C1=O,-69,23
CN(C)C(=O)c1ccc(-c2ccc3c(c2)[C@H]2[C@H](CCN2S(=O)(=O)c2ccccc2)[C@@H](CO)N3)cc1,-9,9
C[C@@H]1CN([C@H](C)CO)C(=O)c2cc(NC(=O)NC3CCCCC3)ccc2O[C@@H](C)CCCCO[C@H]1CN(C)Cc1ccc(C(F)(F)F)cc1,-94*,3
C[C@H]1CN([C@@H](C)CO)C(=O)c2cccc(NC(=O)Nc3ccccc3)c2O[C@H]1CN(C)Cc1ccc(C(=O)Nc2ccccc2N)cc1,-73,-1
COc1cccc(C#Cc2ccc3c(c2)O[C@H](CN(C)S(=O)(=O)c2ccccc2F)[C@@H](C)CN([C@@H](C)CO)S3(=O)=O)c1,-56,2
